These entries were drawn from the full list.
aSyn UTR act: Activators via SNCA 5'UTR binding, MLPCN | alpha-synuclein 5'UTR reporter, activators screen | activity score, % (tested at 7.5 µM), hits read low | 300,000 tested, 7.1% active | AID 1814, 2009; in the data active = activity score below about -60%
An asterisk follows results filed as active.

SMILES | aSyn UTR act
CC(=O)Nc1ccc(N2N=C(C)C(N=Nc3ccccc3)C2=O)cc1 (stereo not given) | -98*
Cc1ccc2nc(NC(=O)CSc3nc4ccccc4o3)sc2c1 | -143*
O=C(NCCc1ccccc1Cl)c1ccc2nc3ccccc3c(=O)n2c1 | -100*
C/C(=N\NC(=O)c1ccc(NS(=O)(=O)c2cccs2)cc1)c1ccccn1 | 71
CCOC(=O)Nc1cc(Br)c2c(c1)OCCO2 | -68*
Cn1c(N/N=C/c2cc3ccccc3nc2Cl)nc2ccccc21 | -127*
CN(/N=C/c1ccc(N(C)C)cc1)C1=NS(=O)(=O)c2ccccc21 | -97*
CCOC(=O)c1cnn(-c2ncnc3c2oc2ccccc23)c1N | -98*
COc1ccc(SC[C@H](CC(C)C)N2CCN(C)CCC2=O)cc1 | -86*
CN(Cc1cnc2nc(N)nc(N)c2n1)c1ccc(C(=O)N[C@@H](CCC(=O)O)C(=O)O)cc1 | 78
CC(=O)Nc1nc(-c2ccc3c(c2)CC(C)N3C(=O)C2CC2)c(C)s1 (stereo not given) | -295*
COc1ccc(C(=O)Nc2cccc(OC(=O)c3ccco3)c2)cc1 | -113*
CCCCN=Cc1sc2ccc(OCC)cc2c1O | -73*
O=C(O)c1ccc(NC(=S)NC2CCCCC2)cc1 | -65*
Cc1ccc(C(=O)CN2C(=O)c3ccccc3S2(=O)=O)cc1 | 109
CCC(C)N1C(=O)S/C(=C/c2ccc3c(c2)n(C)c(=O)n3C)C1=O (stereo not given) | -69*
CC(C)c1ccc(/C=C/C(=O)NC(=S)Nc2ccc(CN3CCOCC3)cc2)cc1 | -130*
CCOC(=O)c1cn(-c2c(Cl)cccc2Cl)c2cc(Cl)c([N+](=O)[O-])cc2c1=O | -90*
CCc1ccccc1NC(=O)c1cccc(NC(=O)/C=C/c2ccco2)c1 | -100*
CC1CC(C)CN(S(=O)(=O)c2ccc(C(=O)Nc3nnc(-c4cccs4)o3)cc2)C1 (stereo not given) | 60
CC(C)C(=O)Nc1ccc(NC(=O)c2cc3ccccc3o2)cc1 | -90*
O=C(NNC(=O)C(c1ccccc1)c1ccccc1)c1ccccn1 | 72
O=C(/C=C/c1ccccc1)NCCc1ccccc1 | -154*
O=[N+]([O-])c1cc(Br)cc(C=Nc2ccc3c(c2)OCO3)c1O | -89*
CCOc1cccc(C(=O)NC(=S)Nc2ccc(N3CCN(CC)CC3)cc2)c1 | -80*
SMILES | aSyn UTR act
COc1c(O)cc2c(c1O)C(=O)CC(c1ccccc1)O2 (stereo not given) | -102*
O=C(Cc1ccccc1[N+](=O)[O-])N1CCc2ccccc2C1 | -103*
CCOC(=O)c1nn(-c2ccc(C)c(C)c2)cc1O | -141*
COc1ccc(N2C(=O)c3ccccc3C2O)cc1 (stereo not given) | -79*
CS(=O)(=O)c1cnc2c(-c3ccsc3)cnn2c1N | -85*
N#Cc1c(NC(=O)c2ccccc2)sc2c1CCC2 | -288*
CCOc1ccc2nc(N3C(=O)/C(=C/c4ccc(Cl)cc4)NC3=S)sc2c1 | -73*
Cc1cc(C(=O)OCC(=O)Nc2c(F)cccc2F)c(C)n1-c1ccccc1 | -103*
Cc1ccc(/C=N/Nc2nnc(Cl)c3ccccc23)cc1 | -157*
CC(C)CN(C)C(=O)CCc1nnc(Cc2cccc(C(F)(F)F)c2)o1 | -143*
Cc1ccc(C(=O)N=c2sccn2C)cc1S(=O)(=O)N1CCOCC1 | -160*
COc1ccc(/C=C/c2nc3ccccc3n2Cc2ccc(OC)c(OC)c2)cc1 | -191*
Cc1ccc(C(=O)Nc2ccc3c(c2)OCO3)cc1Cl | -123*
COc1cccc(CNC(=O)Cc2ccc(NC(=O)C3=C(C)OCCS3)cc2)c1 | -80*
O=C(NCCC1CCCCN1S(=O)(=O)c1ccc(Cl)cc1)C(=O)NCc1ccncc1 (stereo not given) | 62
Cc1cccc(/C=C\c2nc3ccccc3c(=O)[nH]2)c1 | -74*
CCOc1ccc(C(=O)Nc2ccc(Cl)cn2)cc1Cl | -182*
CCS(=O)(=O)Nc1ccc(C2=NN(S(C)(=O)=O)C(c3cccs3)C2)cc1 (stereo not given) | -101*
Cc1c(C(=O)Nc2ccccc2F)cnn1-c1ccccc1 | -163*
O=C(NNc1nc(-c2ccccc2)cs1)c1ccc(F)cc1 | 76
O=S(=O)(c1ccccc1)n1ccc(-c2cnc(-c3ccccc3)s2)n1 | -131*
CC1(C)Cc2c(sc(NC(=O)COc3cccc4ccccc34)c2C#N)C(C)(C)N1 | 72
Cc1c(OCc2ccc([N+](=O)[O-])cc2)ccc2c3c(c(=O)oc12)CCC3 | -114*
Cc1cccc(C)c1OCC(=O)Nc1cccc(-c2nnc(-c3ccccc3)o2)c1 | -91*
C=CCSc1nnc2c(n1)[nH]c1c(C)cccc12 | -158*
SMILES | aSyn UTR act
C[C@H](NC(N)=O)C(=O)Nc1ccc(OCc2ccccc2)cc1 | -92*
CCn1cc(Br)c(C(=O)Nc2ccccc2C(=O)OC)n1 | -88*
N/C(=N\OC(=O)C1CCCCC1)c1ccccn1 | -119*
COc1ccc(NC(C)c2ccccc2)cc1 (stereo not given) | -91*
CCC(=O)Nc1ccc(-c2ccc(N3CCN(C)CC3)nn2)cc1 | -73*
Cc1occc1C(=O)NNC(=S)Nc1ccccc1C(F)(F)F | -86*
Cc1ccc2nc(NC(=O)CSCC(=O)OCC(=O)c3ccccc3)sc2c1 | 62
Cc1cccc(NC(=O)CCCc2ccccc2)c1 | -172*
CCOc1ccc2oc(C(=O)Nc3ccc(N4CCOCC4)cc3)c(C)c2c1 | -69*
COc1ccccc1N1CCN(/N=C/C(Cl)=C/c2ccccc2)CC1 | -159*
CCn1c(SCC(O)c2ccccc2)nnc1-c1ccccc1 (stereo not given) | -70*
CC1CCc2nc(/C(C#N)=C/c3cccnc3)sc2C1 (stereo not given) | -192*
Cc1ccc(OCCn2nnc3ccccc32)cc1C | -200*
Cc1cc(C(=O)C(C)Sc2cccc[n+]2[O-])c(C)n1-c1ccc(Cl)cc1 (stereo not given) | -82*
COc1cccc(CNc2ccc3c(c2)ncn3C(C)C)c1OC | -87*
COc1ccc2c(c1)CCc1sc(NC(=O)c3ccco3)nc1-2 | -114*
CCOC(=O)CNC(=O)c1ccc(OCC(F)(F)F)cc1 | -76*
Fc1cccc(/C=N/Nc2cc(N3CCOCC3)ncn2)c1 | -108*
Fc1ccc(Cn2cccc2C2=NC(c3ccccc3)CO2)cc1 (stereo not given) | -88*
Nc1ccc2nc(SCC(=O)N3CCOCC3)sc2c1 | -71*
CCOC(=O)c1sc(NC(=O)CNCc2ccccn2)c(C(=O)OCC)c1C | 60
COc1cc2c(cc1OC)CN(C(=O)c1ccc([N+](=O)[O-])o1)CC2 | -175*
O=C(COC(=O)c1cc2ccccc2oc1=O)Nc1ccc(F)cc1F | -169*
O=C(NCCc1ccccn1)c1cc2ccccc2o1 | -102*
COCCNc1c(-c2ccc(OC)cc2)nc2ccc(Cl)cn12 | -117*
SMILES | aSyn UTR act
Cc1nn(-c2ccccc2)c(C)c1Cc1ccc(O)cc1 | -117*
Nc1ccccc1SCC(=O)Nc1ccc2c(c1)OCCO2 | -89*
Cc1ccc(CNC(=O)C2CC(c3cccc([N+](=O)[O-])c3)=NO2)o1 (stereo not given) | -88*
COC(=O)c1c(-c2ccccc2)csc1NC1=NS(=O)(=O)c2ccccc21 | -121*
O=C(Nc1nccs1)c1cc([N+](=O)[O-])ccc1Cl | -68*
CNC(=O)/C(C#N)=C/c1ccc(OCCOc2ccccc2)cc1 | -66*
O=C(O)C(=O)/C(=C\c1ccc([N+](=O)[O-])cc1)c1ccc2ccccc2n1 | -88*
CCOC(=O)N1CCN(c2nc(-c3ccc(OC)cc3)no2)CC1 | -88*
Cc1cccnc1NC(=S)NCCc1ccccc1 | -155*
Fc1ccc(F)c(C2=NNC(=NCC3CCCO3)SC2)c1 (stereo not given) | -118*
CN1C(=O)C2C=CC1C1C(=O)N(c3ccccc3)C(=O)C21 (stereo not given) | -302*
Cc1occc1C(=O)O/N=C(\N)c1ccc(Cl)cc1 | -71*
CN(C)c1ccc(N=Nc2ccc(S(N)(=O)=O)cc2)cc1 | -96*

Screening data as filed in PubChem BioAssay.
